This is an account of results in PubChem BioAssay (NCI).

About 83,000 compounds went through this panel and 20% of them were active in at least one assay; those are over-represented in the sample as a whole.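 How to read the values: 0–100, growth inhibition (40 = 60% inhibited); 0, no net growth; -100 to 0, cell death (-40 = 40% of starting cells died; -100 = all dead).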 A number with no mark means an inactive call. Active and inactive are the calls of the source. The calls were made as follows: active = growth percent below 10; inactive = the rest.

Common to all, as to assay: NCI-60 one-dose screen, 48 h (100 = growth as untreated, 0 = no growth, -100 = all killed)
Common to all, as to conditions: 10 µM unless noted

For assay [1], the system named is HCT-15 colon.
In assay [2] the test system is HT29 colon.
In assay [3] the test system is SNB-75 CNS.
For assay [4], the system named is SNB-19 CNS.
In assay [5] the test system is U251 CNS.
The subject of assay [6] is PC-3 prostate.
Assay [7] has as its system SK-MEL-5 melanoma.
The test system of assay [8] is UACC-62 melanoma.
Assay [9] has as its system LOX IMVI melanoma.
Assay [10] concerns SK-MEL-28 melanoma.

On to `OC1CSSC1Cn1cnc2c(Nc3ccc(F)c(Cl)c3)ncnc21` (stereo not given), for which the growth was 92.5% in assay [1]; 83.2% in assay [2]; 114% in assay [3]; 90.4% in assay [4]; 84.3% in [5]; 80.5% in [6]. Besides, the growth in assay [7] was 88.2%; in [8] it was 16.3%; in assay [9] it was 47.9%; in [10], 78.3%.

Turning to `CO[C@H]1CC(c2ccc[nH]2)=N[C@]12O[C@@H](C)C[C@@H]1CCCCCCCc3ccc([nH]3)[C@H]12`, the growth in assay [1] is 10.4%; in assay [2], 12.3%; in [3] it was 3.5% (active); in assay [4], 55.4%; in assay [5], 19.7%; in assay [6], 42.2%. Also, the growth is -38.4% (active) in assay [7], -47.8% (active) in [8], -45.1% (active) in assay [9] and 38.6% in [10].

As to `CC(C)(C)n1cc(-c2ccnc(NCCNS(=O)(=O)c3cccc4ccccc34)c2)c(-c2cccc(O)c2)n1`, the growth in [1] was 20.9%; in assay [2], 6.71% (active); in assay [3] it was 37.9%; in [4] it was 88%; in assay [5], 57.5%; in assay [6] it was 59%. In addition, the growth in assay [7] was 45.1%; in assay [8] it was 76.9%; in assay [9], 61.8%; in [10], 83.4%.

With `O=C1/C(=C/c2ccc(Br)cc2)COc2ccc(O)cc21`, the growth in assay [1] was 42.5%; in assay [2] it was 28.9%; in assay [3], 92.7%; in [4], 87.3%; in assay [5] it was 57%; in assay [6], 77.4%. The growth in [7] is 96%; in assay [8] it was 79.3%; in assay [9] it was -1.48% (active); in assay [10] it was 97.7%.

Regarding `Oc1ccc(C(c2ccc(O)cc2)c2ccc(Cl)cn2)cc1`, the growth was 23.2% in assay [1]; 47.9% in assay [2]; -32.5% (active) in assay [3]; 71.9% in assay [4]; 97% in assay [5]; -32.2% (active) in assay [6]. Moreover, the growth was 96.5% in assay [7], 39.3% in assay [8], -42.6% (active) in assay [9] and 112% in assay [10].

As for `CNC(=O)c1cc(Oc2ccc3nc(NC(=O)Nc4ccc(F)cc4F)sc3c2)ccn1`, the growth is 84% in assay [1]; 58.8% in assay [2]; 19.2% in assay [3]; 71.1% in [4]; 37% in [5]; 65.9% in assay [6]. Moreover, the growth is 39% in assay [7], 65.1% in assay [8], 52.1% in [9] and 52.1% in [10].

As to `CC/C(=C(/c1ccc(Cl)cc1)c1ccc(OCCN2CCCC2)cc1)c1ccccc1`, the growth was 6.41% (active) in [1]; -25.4% (active) in assay [2]; 96.3% in [3]; 60.6% in [4]; 32.1% in assay [5]; 40.4% in [6]. The growth in assay [7] is 22.4%; in assay [8] it was 79.2%; in [9], 32.4%; in assay [10], 76.9%.

With `COc1cc(/C=C2\CN(S(=O)(=O)c3ccc(C)cc3)C/C(=C\c3cc(CN4CCCC4)c(O)c(OC)c3)C2=O)cc(CN2CCCC2)c1O`, the growth was -2.28% (active) in [1]; -60.7% (active) in assay [2]; 34.3% in assay [3]; 15.6% in assay [4]; -74.5% (active) in assay [5]; -20.2% (active) in [6]. The growth in assay [7] is -17.5% (active); in assay [8], 34.3%; in assay [9], -92.5% (active); in assay [10], 10.3%.

Take `CC(=O)OCC(=O)O[C@@H]1C[C@]2(C(C)C)O[C@@]1(C)[C@@H]1CC[C@@H](C)[C@H]1[C@@H]2OC(=O)/C=C/c1ccccc1`: the growth in [1] was 81.4%; in assay [2] it was 82.3%; in assay [3], 62.3%; in assay [4], 86.6%; in [5], 74.7%; in [6], 58.6%. Also, the growth is 74.4% in [7], 81% in assay [8], 90.2% in assay [9] and 102% in [10].

As for `C#CC(F)(F)[C@]1(O)CCC2C3CCC4=CC(=O)CCC4=C3[C@@H](c3ccc(N(C)C)cc3)C[C@@]21C` (stereo not given in full), the growth in assay [1] was 90%; in assay [2] it was 87.9%; in assay [3] it was 73.9%; in assay [4], 98.6%; in assay [5] it was 89.3%; in assay [6], 66%. For the same molecule, the growth in assay [7] is 84%; in assay [8] it was 81%; in assay [9] it was 96.2%; in assay [10], 109%.

For `[2H]C([2H])([2H])Oc1ccc(/C=C/C(=O)/C=C(/C=C/c2ccc(OC([2H])([2H])[2H])c(OC([2H])([2H])[2H])c2OC([2H])([2H])[2H])OB(F)F)c(OC([2H])([2H])[2H])c1OC([2H])([2H])[2H]`, the growth in assay [1] is 39.6%; in [2], 38.5%; in assay [3], 57.1%; in assay [4], 83%; in assay [5] it was 47.7%; in assay [6], 67.6%. Moreover, the growth in assay [7] is 92.4%; in assay [8] it was 56.5%; in assay [9], 13.2%; in [10] it was 73.3%.

In the case of `O=C(Nc1ncc(Cc2ccccc2)s1)c1ccc2c(c1)OCCO2`, the growth in assay [1] was 7.07% (active); in assay [2], 4.31% (active); in assay [3], 9.1% (active); in assay [4], 35.4%; in assay [5], 14.2%; in assay [6], 27.1%. For the same molecule, the growth in assay [7] was -29.7% (active); in assay [8], 33.6%; in assay [9], 10.6%; in [10] it was 66.3%.

Take `COc1ccc(-c2nc3cc(C(=O)NC4CCCCC4)ccc3n2C2CCCCC2)cc1`: the growth in [1] was 21.5%; in [2], 38.3%; in assay [3] it was 91.6%; in assay [4], 109%; in assay [5], 91.5%; in assay [6] it was 95.8%. For the same molecule, the growth is 65.3% in assay [7], 95.3% in assay [8], 76.9% in [9] and 100% in assay [10].
